A selection: hits, their analogues and other compounds. The true share with any hit is near 2.6%.
PHOSPHO1 inh – blocks human PHOSPHO1 phosphatase activity; recombinant PHOSPHO1, absorbance phosphatase assay; inhibition, % at 13.3 µM; actives 1.1% (n = 290,000); AID 1565; in the data active means inhibition above about 60%
Target sequence (Q8TCT1 whole entry, looked up): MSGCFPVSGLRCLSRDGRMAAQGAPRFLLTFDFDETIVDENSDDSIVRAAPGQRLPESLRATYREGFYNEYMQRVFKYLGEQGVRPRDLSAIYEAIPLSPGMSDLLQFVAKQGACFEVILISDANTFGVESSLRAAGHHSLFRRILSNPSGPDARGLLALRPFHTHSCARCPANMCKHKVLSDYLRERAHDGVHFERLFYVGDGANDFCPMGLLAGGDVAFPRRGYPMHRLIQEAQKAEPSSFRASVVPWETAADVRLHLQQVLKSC
PABP FP inh – blocks human PABP binding to poly(A) RNA; P11940; fluorescence polarization; calls only at 35 µM; actives 1% (n = 290,000); AID 2014;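 further: calls also rest on retests at 20 µM and on dose response follow-up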
MLLE-PAM2 inh – inhibitors of microRNA-mediated deadenylation, human PABP1 MLLE binding. P11940. GST-MLLE / FITC-PAM2 fluorescence polarization. inhibition, % at 20 µM. actives 0.36% (n = 360,000); in the data active means inhibition above about 35%, passing the limit was not always enough;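 further: plate controls were DMSO wells with GST-MLLE for no effect and wells lacking GST-MLLE protein for full effect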
eIF4H FP inh – inhibitors of RNA binding by human eIF4H; eIF4H fluorescence polarization binding assay; inhibition, % at 35 µM; actives 0.94% (n = 290,000);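 further: calls also rest on retests at 20 µM and on dose response follow-up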
AI-2 QS modul – modulators of Vibrio harveyi AI-2 quorum sensing system; Vibrio harveyi JMH597 AI-2 luminescence/OD600 ratio, 9 h; active compounds read low; strain lacks LuxN and CqsS sensors; 0 = neutral-control median; activity change, % at 7.5 µM; actives 0.4% (n = 300,000); AID 2094; in the data active means activity change below about -75%, passing the limit was not always enough; inconclusive means no clear call, values can overlap the other calls;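 further: luminescence divided by OD600 gain over 9 h not by final OD600 alone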
ABCB6 inh MLPCN – blocks the human ABCB6 transporter. K562-ABCB6 porphyrin accumulation, flow cytometry, 1 h; active compounds read low. fluorescence ratio to DMSO, % at 10 µM. actives 0.19% (n = 360,000). AID 602162;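 active means fluorescence ratio to DMSO below 75%, the collection mean minus 3 SD; inconclusive means too few cells collected in the well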;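 further: signal is porphyrin accumulated inside mitochondria; 100% equals median channel fluorescence of DMSO control wells; lower ratio means ABCB6 inhibition with less porphyrin fluorescence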
* hit, by the source's call; i = inactive; u = inconclusive; x = no result given; + = active, no number. Unless noted, how the calls were made is not given here.

SMILES	PHOSPHO1 inh	PABP FP inh	MLLE-PAM2 inh	eIF4H FP inh	AI-2 QS modul	ABCB6 inh MLPCN
COc1ccccc1Nc1nc(-c2sc(NC(=O)c3ccccc3)nc2C)cs1	50.0	i	-16.4	-7.0	10.7	107.0
Cc1ccc(CN2CCN(C(=O)c3ccncc3)CC2)cc1	68.4*	i	4.4	0.9	9.8	101.0
O=C(c1ccc(Cl)cc1)N1CCCC(C(=O)N2CCc3ccccc3C2)C1 (stereo not given)	60.5*	i	15.9	0.9	9.5	93.0
CC(=O)NC(C)(c1ccccc1)c1nc(/C=C/c2ccccc2)cs1 (stereo not given)	x	x	-12.0	x	x	105.0
C(=N\n1cnnc1)/c1cccc(Oc2ccccc2)c1	-32.1	i	11.5	7.8	0.5	98.0
N=c1sccn1CC(=O)NC(c1ccccc1)c1ccccc1	32.0	i	2.2	1.1*	38.9	88.0
CCOC(=O)C1C(=O)OC(C)(C)C1C(C)C(=O)c1ccc(C)cc1C (stereo not given)	17.0	i	-7.1	-0.9	47.9	97.0
O=C1C=C(O)c2cccc3cccc1c23	2.6	+	70.2*	57.8*	55.8	89.0
CCOc1cc(C(=S)N2CCCC2)ccc1O	8.3	i	28.0	6.8	7.7	97.0
COc1ccccc1N1CCN(S(=O)(=O)c2ccc(-n3cnnn3)cc2)CC1	27.6	i	9.7	71.1*	9.9	101.0
COC(=O)CCCC1=CC2=CC(=O)C(C)(OC(=O)c3cccs3)C(=O)C2=CN1C1CC1 (stereo not given)	30.9	+	18.7	87.4*	17.0	99.0
CSc1ccc(CNc2ccccn2)cc1	76.4*	i	-81.6	0.3	21.2	86.0
Nc1c(C(=O)Nc2ccccc2F)sc2nc(-c3ccco3)ccc12	37.9	+	3.6	90.0*	13.4	112.0
Cc1ccccc1-n1c(=O)/c(=C\c2ccco2)s/c1=C(/C#N)C(=O)Nc1ccccc1	83.3*	i	-35.2	52.2	18.6	114.0
COc1ccccc1NC(=O)N1CCc2[nH]c3ccc(F)cc3c2C1	0.5	+	28.6	101.8*	28.0	97.0
O=C(Cc1ccc2c(c1)CCCC2)Nc1ccccc1Br	30.6	i	38.5*	-8.4	25.9	105.0
CC(C)Oc1ccc(CN2CCC2(C)C(=O)NCc2cccc3ccccc23)cc1 (stereo not given)	x	x	-22.0	x	x	96.0
Cc1ccc(CN2C(=O)N/C(=C/c3ccc(-c4ccc(C(=O)O)cc4)o3)C2=O)cc1	-1.5	+	-15.5	68.6*	12.3	99.0
CCS(=O)(=O)N1Cc2cc(C(=O)NCC3CC3)nc(-c3cccc(-c4cccnc4)c3)c2[C@@H]1CCO	x	x	x	x	x	94.0
O=C(NCCc1ccccc1)Nc1nnc([C@@H]2C[C@H](O)[C@@H](CO)O2)s1	x	x	4.3	x	x	99.0
CCCCN1C(=O)C(=O)N(CC(=O)N2N=C3/C(=C/c4ccco4)CCCC3C2c2ccco2)C1=O (stereo not given)	62.2*	i	1.8	18.8	35.9	101.0
O=[N+]([O-])c1ccc(-c2ccc(/C=N/c3c(-c4ccco4)nc4ccccn34)o2)cc1	18.3	+	10.3	u	22.0	134.0
COc1ccc(CNC(=O)COc2cc3c(c4oc(=O)cc(C)c24)CCC(C)(C)O3)c(OC)c1	x	x	7.5	x	x	97.0
O=C(CSc1ncn[nH]1)N1N=C2/C(=C\c3ccco3)CCCC2C1c1ccco1 (stereo not given)	x	x	-9.9	x	x	98.0
c1ccc(CSc2nnc(-c3c[nH]c4ccccc34)o2)cc1	-28.6	i	-7.8	5.2	-81.9*	96.0
SMILES	PHOSPHO1 inh	PABP FP inh	MLLE-PAM2 inh	eIF4H FP inh	AI-2 QS modul	ABCB6 inh MLPCN
CS(=O)(=O)N(CC(=O)NC1CC1)C1CCCCC1	3.2	i	5.9	+	3.6	98.0
N=c1c(S(=O)(=O)c2ccccc2)cc2c(=O)n3ccccc3nc2n1Cc1ccco1	33.8	+	-13.2	94.8*	19.2	109.0
Cc1cccc(CN2[C@H](COCc3ccccc3)C=CS2(=O)=O)c1	x	x	0.1	x	x	94.0
Nc1ccccc1SC1CC(=O)N(Cc2ccccc2)C1=O (stereo not given)	9.1	+	28.2	+	32.4	92.0
COCCNc1nc(Nc2ccc(C)cc2C)c2sccc2n1	x	x	5.3	x	x	98.0
COCCNC(=O)C1(C)CCCN(Cc2ccc(Cl)nc2)C1 (stereo not given)	x	x	0.4	x	x	96.0
N#Cc1cccc(NC(=O)c2cc(C3CCCCN3C(=O)CCCc3ccccc3)on2)c1 (stereo not given)	x	x	7.2	x	x	97.0
O=C(CSc1nccn1-c1ccccc1)NCc1ccc2c(c1)OCO2	33.0	i	-24.3	-0.1	18.3	92.0
Cc1nc2ncccn2c1-c1csc(NCc2ccco2)n1	23.0	+	24.6	72.9	17.6	100.0
COC(=O)c1cccc(N2C(=O)c3ccccc3S2(=O)=O)c1	92.1*	i	-113.9	1.5	9.3	89.0
COCCN(C(=O)/C=C/c1ccccc1)c1nnc(-c2cccnc2)s1	36.5	+	-13.5	51.5	0.8	91.0
O=S1(=O)CC(N2CCCC2)CN1Cc1cn(Cc2ccccc2)nn1 (stereo not given)	x	x	x	x	x	100.0
CC(C)N1CCCC(C)(C(=O)Nc2nc3ccccc3n2C)C1 (stereo not given)	x	x	7.7	x	x	99.0
CC1(C(=O)Nc2cccc(Oc3ccccc3)c2)CCN1Cc1cc2ccccc2o1 (stereo not given)	x	x	17.9	x	x	98.0
O=C(CSc1nnc(-c2ccccn2)n1Cc1ccco1)c1ccc(-c2ccccc2)cc1	77.0*	i	-6.3	3.3	10.2	95.0
N#CCCN(CCC#N)S(=O)(=O)c1ccc(C(=O)Nc2nnc(C3=COCCO3)o2)cc1	16.5	+	0.6	81.7*	15.8	98.0
CCOc1ccc(CNC(=S)N/N=C/c2ccncc2)cc1	0.8	i	25.3	-7.2	24.5	88.0
CCNC(=S)NNC(=O)c1cc(-c2cccc(C)c2)nc2ccccc12	71.9*	i	26.3	3.4	11.3	93.0
COc1ccc(C2C(C(=O)c3ccc(C)o3)=C(O)C(=O)N2c2cc(C)on2)cc1OC (stereo not given)	60.5*	i	12.1	-8.1	15.4	98.0
O=C(NCCO)c1ccc2nc(-c3ccco3)c(-c3ccco3)nc2c1	74.1*	+	40.4*	86.7*	31.6	93.0
CCOC(=O)c1c(N)sn(-c2ccccc2C)c1=S	96.0*	i	20.4	-6.8	0.8	109.0
CCc1nc2c(OCC3CCCCC3)cccn2c1N(C)C(=O)c1ccccc1F	x	x	-2.2	x	x	95.0
CC(=O)c1ccc(NC(=S)Nc2ccc(Br)c(Cl)c2)cc1	-15.8	i	43.5*	-9.5	55.5	95.0
CCOc1ccccc1N1CCN(C(=O)C(F)(F)F)CC1	9.4	i	0.7	-0.2	23.1	98.0
S=c1[nH]ncn1/N=C/c1cccc(Oc2ccccc2)c1	96.9*	i	-29.8	-3.1	28.5	102.0
O=[N+]([O-])c1ccc(-c2ccc(/C=N/c3c(-c4ccco4)nc4ccccn34)o2)c(Cl)c1	18.0	i	x	33.8	-0.7	x

Compound activity: PubChem BioAssay, several laboratories
